Potency and activity, negative = inhibition data for 14 molecules are collected here from PubChem BioAssay (NCATS).

Records with an inconclusive call do not appear. Values without a mark were called inactive. Calls of active or inactive are those of the source. Unless noted, the call rests on the fitted dose curve; in most records, active means well fitted curve in the direction sought with a large enough effect; inconclusive means small, poorly fitted or top-dose-only effect, or another doubt; inactive means no such curve, though single readings can be large; an effect the other way counts as inactive or inconclusive.

Assay [1] can be described thus: qHTS for Inhibitors of Plasmodium falciparum (DD2) proliferation (AID 504314). Further: potency means the concentration at half of the fitted maximal effect.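 On activity, negative = inhibition: parasite DNA measured by SYBR Green fluorescence after red cell lysis; plate controls were DMSO vehicle for no effect and artemisinin wells for full effect.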 A digest of the protocol: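 SYBR Green growth assay: 72 h compound exposure of infected red cells (2.5% hematocrit, 0.3% parasitemia), then lysis and overnight dye staining, fluorescence 485/535 nm. Values scaled between DMSO and 0.29 uM artemisinin controls.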
Assay [2] is described as follows: qHTS for Inhibitors of Plasmodium falciparum (GB4) proliferation (AID 504315).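 Further: 0% = DMSO vehicle and -100% = 0.29 µM artemisinin control; nearly all actives have a fitted effect of over 50% in size.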 In outline: (§1)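 Parasite growth measured as SYBR Green DNA fluorescence (ex 485, em 535 nm) after overnight lysis following 72 h culture at 37 °C, 0.3% parasitemia, 2.5% hematocrit. Values normalized against DMSO and 0.29 uM artemisinin controls, with plate-stack correction.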
For orientation: qHTS replaces the single test concentration by a dilution series.

Assay [3] is described as follows: qHTS for Inhibitors of Plasmodium falciparum (CP250) proliferation (AID 504320).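 Further: plate controls were DMSO vehicle for no effect and 0.29 µM artemisinin control for full effect.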 In outline:
as §1

Assay [4] deals with Atrial natriuretic peptide receptor 1 (Homo sapiens) (UniProt P16066). Put plainly: Natriuretic polypeptide receptor (hNpr1) antagonism - Pilot CMLD screen (AID 1347052; calls by dose curve;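 further: HEK293 cells with hNpr1 stimulated by hNppA peptide at 0.1 nM; cGMP level read as GloSensor luciferase luminescence after agonist stimulation; series mostly up to about 9.2 µM; on the % scale 0 is the no-effect control and ±100 the full control effect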).
Sequence of Atrial natriuretic peptide receptor 1 (Homo sapiens) (P16066 whole entry, looked up): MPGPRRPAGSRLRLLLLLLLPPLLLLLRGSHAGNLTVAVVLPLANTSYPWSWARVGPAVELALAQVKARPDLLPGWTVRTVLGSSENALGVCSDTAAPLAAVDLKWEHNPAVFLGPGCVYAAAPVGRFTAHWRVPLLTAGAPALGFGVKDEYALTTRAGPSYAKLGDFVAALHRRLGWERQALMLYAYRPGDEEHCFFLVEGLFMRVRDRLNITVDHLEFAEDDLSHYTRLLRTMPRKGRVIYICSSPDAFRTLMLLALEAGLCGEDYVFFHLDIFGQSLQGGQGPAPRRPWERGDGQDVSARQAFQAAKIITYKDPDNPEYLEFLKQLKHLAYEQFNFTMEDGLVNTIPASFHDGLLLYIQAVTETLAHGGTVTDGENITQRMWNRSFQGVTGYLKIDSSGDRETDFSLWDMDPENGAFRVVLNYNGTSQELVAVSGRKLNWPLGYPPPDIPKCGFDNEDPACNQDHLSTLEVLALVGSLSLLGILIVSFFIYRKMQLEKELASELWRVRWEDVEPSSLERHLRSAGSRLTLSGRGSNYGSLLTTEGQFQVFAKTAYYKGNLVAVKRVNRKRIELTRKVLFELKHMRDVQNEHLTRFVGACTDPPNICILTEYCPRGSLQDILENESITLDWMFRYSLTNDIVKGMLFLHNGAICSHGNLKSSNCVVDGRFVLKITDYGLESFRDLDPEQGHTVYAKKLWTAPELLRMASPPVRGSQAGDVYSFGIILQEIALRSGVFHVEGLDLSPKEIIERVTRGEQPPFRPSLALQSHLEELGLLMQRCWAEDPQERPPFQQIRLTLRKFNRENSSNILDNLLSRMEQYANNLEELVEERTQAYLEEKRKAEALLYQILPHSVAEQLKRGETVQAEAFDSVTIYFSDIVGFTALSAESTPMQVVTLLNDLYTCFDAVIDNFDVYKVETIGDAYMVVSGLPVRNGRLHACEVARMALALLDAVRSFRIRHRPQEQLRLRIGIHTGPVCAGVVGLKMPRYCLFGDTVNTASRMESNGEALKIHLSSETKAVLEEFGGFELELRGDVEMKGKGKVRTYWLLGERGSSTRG
The nature of assay [5]: qHTS for Inhibitors of Plasmodium falciparum (7G8) proliferation (AID 504316). Further: nearly all actives have a fitted effect of over 65% in size. Further: potency means the concentration at half of the fitted maximal effect. In outline: as §1
Assay [6] can be described thus: qHTS for Inhibitors of Plasmodium falciparum (HB3) proliferation (AID 504318). Further: nearly all actives have a fitted effect of over 60% in size. Further: potency means the concentration at half of the fitted maximal effect. A digest of the protocol:
as §1

In the case of `COc1ccc(NC(=O)N2CCc3nc(-c4ccc(OC)cc4C)c4c(c3C2)CO[C@@H](c2ccccc2)C4)cc1`, the Potency result in assay [1], in assay [2], in assay [3] and in assay [4] was “inactive” in each case.

As to `O=C1C2=C(C(=O)c3ccccc31)[C@H]1O[C@](CCCCN3C(=O)c4ccccc4C3=O)(Cc3c1ccc1ccccc31)O2`, the Potency in assay [1] is 1500 nM (active); in assay [5], 953 nM (active); in assay [6] it was 757 nM (active). The Potency result in assay [4] is “inactive”.

Consider `COc1cccc([C@H]2Oc3ccc(OC)cc3C(=NO[C@@H](C)c3cn([C@H](CO)Cc4ccccc4)nn3)[C@H]2O)c1`, for which the Potency entry in assay [1], in assay [5], in assay [6], in assay [3] and in assay [4] was “inactive” in each case.

Take `CCN1C(=NCCCOC(C)C)N[C@@H](CCc2ccccc2)[C@H](C(=O)OC)[C@H]1C`: the Potency entry in assay [1], in assay [5], in assay [6], in assay [3] and in assay [4] was “inactive” in each case.

In the case of `COC(=O)N[C@@H](c1cccc(F)c1)[C@@H](C)[N+](=O)[O-]`, the Potency result in assay [1], in assay [5], in assay [6], in assay [3] and in assay [4] was “inactive” throughout.

For `CCCCc1cc2c(cn1)=C(OC(=O)c1ccco1)C(C)(OC(=O)CC)C(=O)C=2` (stereo unspecified), in assay [1], the activity, negative = inhibition was 5.3% [at 1.12 µM]. In addition, the Potency in assay [5] was 1510 nM (active). The Potency entry in assay [6], in assay [3] and in assay [4] was “inactive” throughout.

In the case of `CCN1C(=O)N[C@@H](c2ccccc2)[C@H](C(=O)OC)[C@H]1C`, the Potency entry in assay [1], in assay [5], in assay [6], in assay [3] and in assay [4] was “inactive” in each case.

For `CC(C)C(=O)NC(=O)[C@@H]1CCCN1C(=O)C=Cc1ccccc1`, the Potency result in assay [1], in assay [5], in assay [6], in assay [3] and in assay [4] was “inactive” in each case.

As to `COC1=CC2C(=O)C(C(c3ccccc3)C2C)C1(C)O` (stereo unspecified), the Potency entry in assay [1], in assay [5], in assay [6], in assay [3] and in assay [4] was “inactive” in each case.

As for `C=CCOC(=O)C(C(C)=O)[C@@H](NC(=O)OC)c1cccc(F)c1` (stereo partly specified), the Potency entry in assay [1], in assay [5], in assay [6], in assay [3] and in assay [4] was “inactive” throughout.

For `COC(=O)[C@H]1[C@H](CCc2ccccc2)NC(=O)N(Cc2ccccc2)[C@H]1C`, the Potency entry in assay [1], in assay [5], in assay [6], in assay [3] and in assay [4] was “inactive” each time.

Turning to `COC(=O)C(C(=O)OC)c1ccccc1[N+](=O)[O-]`, the Potency result in assay [1], in assay [5], in assay [6], in assay [3] and in assay [4] was “inactive” each time.

For the molecule `CC(=O)OC[C@H]1O[C@H](CC=NO[C@H](C)CN2CCCCc3nc(C)c(C)cc32)C=C[C@@H]1OC(C)=O`, the Potency entry in assay [1], in assay [5], in assay [6] and in assay [4] was “inactive” each time.

Turning to `COC(=O)NC(c1ccccc1)C1(C(=O)OC)C(=O)Cc2ccccc21` (stereo unspecified), the Potency entry in assay [1], in assay [5], in assay [6] and in assay [4] was “inactive” in each case.
